The campaign covered roughly 2,000 compounds. About 45 (2%) were called active.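 The calls were made as follows: active = inhibition above the screen-wide mean inhibition plus 3 SD (cut at about 44% in these data); inactive = the rest.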 Only a selection was taken, and actives are over-represented in it overall.
Molecular target: Perilipin-1 (Homo sapiens) + 1-acylglycerol-3-phosphate O-acyltransferase ABHD5 (Homo sapiens) (UniProt O60240+Q8WTS1)
Experiment: blockers of ABHD5 binding to perilipin-1 – cell lysate, split luciferase complementation, luminescence, NIH validation set, pilot screen (AID 493027);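 also: 0% = DMSO wells with the 100% control not disclosed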
Settings: split G. princeps luciferase complementation, 4 h; at 7.9 µM, stronger effect = higher value

Sequence of Perilipin-1 (Homo sapiens) + 1-acylglycerol-3-phosphate O-acyltransferase ABHD5 (Homo sapiens) (O60240 whole entry, looked up): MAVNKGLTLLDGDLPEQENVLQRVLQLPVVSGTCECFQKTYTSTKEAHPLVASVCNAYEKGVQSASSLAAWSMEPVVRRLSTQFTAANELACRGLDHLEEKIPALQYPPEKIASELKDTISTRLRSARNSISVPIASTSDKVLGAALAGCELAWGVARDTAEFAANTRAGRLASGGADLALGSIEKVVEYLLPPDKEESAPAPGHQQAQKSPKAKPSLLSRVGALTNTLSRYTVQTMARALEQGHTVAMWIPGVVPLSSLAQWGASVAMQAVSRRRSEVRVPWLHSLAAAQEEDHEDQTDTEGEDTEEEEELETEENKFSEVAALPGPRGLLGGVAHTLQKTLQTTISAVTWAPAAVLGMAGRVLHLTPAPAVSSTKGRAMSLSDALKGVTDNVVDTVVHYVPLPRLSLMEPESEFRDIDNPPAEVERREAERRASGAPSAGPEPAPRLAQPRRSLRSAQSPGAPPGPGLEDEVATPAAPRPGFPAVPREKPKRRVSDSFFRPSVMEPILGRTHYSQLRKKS
Sequence of Perilipin-1 (Homo sapiens) + 1-acylglycerol-3-phosphate O-acyltransferase ABHD5 (Homo sapiens) (Q8WTS1 whole entry, looked up): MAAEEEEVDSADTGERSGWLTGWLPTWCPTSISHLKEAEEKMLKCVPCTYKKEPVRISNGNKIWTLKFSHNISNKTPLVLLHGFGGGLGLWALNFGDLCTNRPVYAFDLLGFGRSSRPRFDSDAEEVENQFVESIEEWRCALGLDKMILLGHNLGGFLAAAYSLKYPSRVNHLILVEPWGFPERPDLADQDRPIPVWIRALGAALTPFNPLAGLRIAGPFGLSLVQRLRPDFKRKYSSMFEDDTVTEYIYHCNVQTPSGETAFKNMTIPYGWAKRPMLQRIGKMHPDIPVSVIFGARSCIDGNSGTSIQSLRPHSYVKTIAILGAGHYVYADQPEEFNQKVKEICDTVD

Compound | inhibition
CC(C)C1Cc2[nH]c(=O)c(C(=O)O)cc2CO1 (centres undefined) | -7.52% (inactive)
O=C(Nc1cccc(Oc2c(F)c(F)c(F)c(F)c2F)c1)N1C[C@@H]2C[C@@H](C1)c1cccc(=O)n1C2 | 9% (inactive)
COc1ccc2oc(=O)c(C(=O)Nc3ccccc3-c3ccccc3)cc2c1 | -7.96% (inactive)
COC(=O)c1cc(=O)c2ccc(OC)cc2o1 | -10.3% (inactive)
O=C1NC2(Nc3ccccc31)C(=O)Nc1ccc(Br)cc12 (centres undefined) | 0.88% (inactive)
COc1cc2c(cc1OC)-c1nnc(C)n1C(C)(C)C2 | -2.21% (inactive)
CC(C)=CCCC(C)CN1CCC(N2CCC(C(=O)N3CCCC3)CC2)CC1 (centres undefined) | -9.96% (inactive)
Cc1nc(N)nc2c1CCCC2 | -5.16% (inactive)
COc1ccc2cc(C(=O)OC(C)C)sc(=O)c2c1OC | 3.53% (inactive)
O=C(Nc1ccc(Cl)cn1)Nc1ccccc1Cl | -3.38% (inactive)
COc1ccc(/C=C2\CCn3c2nc2cc(C(=O)O)ccc2c3=O)cc1OC | -6.3% (inactive)
COc1ccc2[nH]c3c(=O)n(/N=C/[C@H]4C(C)C=C(C)CC4C)c(=O)[nH]c3c2c1 (some centres undefined) | 23.9% (inactive)
CCOC(=O)N1CCN(Cc2nc(Cc3cccc(F)c3)no2)CC1 | -1.53% (inactive)
COc1ccc2c(c1O)Cc1ccccc1C2=O | 12% (inactive)
COc1ccc(/C=C\C(=O)c2c(O)ccc3c(C)cc(=O)oc23)cc1OC | 62.7% (active)
CC(C)N1C(=O)/C(=C\c2nc3ccccc3c(=O)[nH]2)c2ccccc21 | 70.2% (active)
COc1ccc(C(=O)Nc2nc3ccccc3c(=O)[nH]2)cc1 | -4.92% (inactive)
COc1ccc(C2OC(=O)Cc3cc(OC)c(OC)cc32)cc1 (centres undefined) | -1.64% (inactive)
COc1cccc(OCc2cc(C3Nc4ccccc4C(=O)N3Cc3ccco3)ccc2OC)c1 (centres undefined) | 42.9% (inactive)
COc1ccc(CCN=C(N)C(C)c2ccccc2)cc1OC (centres undefined) | -12.2% (inactive)
COc1ccc(/C=C/C(=O)Nc2ccccc2C(=O)O)cc1OC | -6.48% (inactive)
CC(=O)NCCCCCCNC(C)=O | 3.05% (inactive)
COc1ccc(C(=O)OCc2cc3cccc(C)c3[nH]c2=O)cc1 | -1.47% (inactive)
O=C(/C=C/c1ccccc1)c1ccccc1 | 61.4% (active)
O=C(Cc1ccccc1)NCC(=O)OCC(=O)c1ccccc1Cl | -13.7% (inactive)

Compound | inhibition
O=C(O)/C=C/c1ccc(O)c(O)c1 | -2.22% (inactive)
Cc1ccc2c(c1)C(O)(CC(=O)/C=C/C=C/c1ccccc1)C(=O)N2 (centres undefined) | 16.4% (inactive)
Nc1ccc(S(N)(=O)=O)cc1N | 1.88% (inactive)
O=C1CCCCCN1Cc1ccccc1 | -0.49% (inactive)
Cn1cc(CN2CCCC(CO)(Cc3cccc(Cl)c3)C2)cn1 (centres undefined) | -10.7% (inactive)
Fc1ccc(-n2cc(CNCCc3ccccn3)c(-c3ccccc3Cl)n2)cc1 | 1.9% (inactive)
CN1[C@@H]2CC[C@H]1CC(OC(=O)C(CO)c1ccccc1)C2 (some centres undefined) | -16.1% (inactive)
CCCOc1ccc(-c2cc(C(=O)NCC3CCCO3)c3ccccc3n2)cc1 (centres undefined) | -2.49% (inactive)
COc1ccc(C(=O)/C=C/c2cc(C(=O)O)cc3c2OCOC3)c(O)c1 | 67.3% (active)
c1ccc2c3c(c(CN4CCCCC4)cc2c1)COC3 | -4.68% (inactive)
COc1cc2c(cc1OC)-c1cc(OCc3ccccc3Cl)nc(=O)n1CC2 | 15.9% (inactive)
CCOC(=O)C1CCCN(Cc2nc(Cc3cccc(F)c3)no2)C1 (centres undefined) | -4.38% (inactive)
COC(=O)[C@@H](N)CS | 65.9% (active)
CC1(C)C(C=C(Cl)Cl)C1C(=O)N1CCN(Cc2ccccc2)CC1 (centres undefined) | -10.6% (inactive)
O=C(Cc1ccccc1[N+](=O)[O-])NCCCN1CCOCC1 | -7.14% (inactive)
O=c1cc(CN2CCN(c3cccc(Cl)c3)CC2)c2cc(O)c(-c3ccccc3)cc2o1 | 1.13% (inactive)
CS(=O)(=O)Oc1ccc2c(c1)O/C(=C\C=C\c1ccccc1)C2=O | 58.8% (active)
COc1ccc(O)c(C(=O)/C=C/c2cc3ccccc3o2)c1 | 66.9% (active)
C[C@]12CCC3C(CC=C4C[C@@H](O)CC[C@@]43C)C1CCC2[C@]1(C)CCC(=O)O1 (some centres undefined) | 0.59% (inactive)
O=C(/C=C/c1ccccc1)NC(=O)c1ccccc1O | 4.79% (inactive)
COc1cc2cc(C)nc(Cc3cccc4ccccc34)c2cc1OC | 16.5% (inactive)
O=c1c2ccccc2nnn1Cc1cccc2ccccc12 | 7.22% (inactive)
CC1(C)CC(=O)c2cc(O)ccc2O1 | -2.35% (inactive)
CC1(C)CC(CC(=O)Nc2nccs2)(c2ccccc2)CCO1 (centres undefined) | -1.2% (inactive)
CC(C)(C)OC(=O)N1CC(O)CC1C(=O)OCC(=O)c1ccc(Cl)cc1 (centres undefined) | -9.04% (inactive)

Compound | inhibition
COc1ccc(NC(=O)C2C(=O)N(CCO)C3(C)CC2c2ccccc2O3)cc1 (centres undefined) | -10.9% (inactive)
CCN1C(=O)C(CC(=O)Nc2ccc(F)cc2)N(Cc2ccco2)C1=S (centres undefined) | 10.9% (inactive)
CNS(=O)(=O)c1ccc(C)cc1 | -13.4% (inactive)
C[C@H]([C@@H](N)C(=O)N[C@@H](C(=O)O)[C@@H]1O[C@H](n2ccc(=O)[nH]c2=O)[C@@H](O)[C@H]1O)[C@@H](O)c1ccc(O)cn1 | 8.07% (inactive)
CSCCC(NC(C)=O)C(=O)Oc1ccc2c3c(c(=O)oc2c1)CCCC3 (centres undefined) | 4.14% (inactive)
O=C(O)c1cc2cc(Cl)cc(Cl)c2oc1=O | 1.22% (inactive)
COC(=O)C1=C(C)NC(C)=C([N+](=O)[O-])C1c1ccccc1C(F)(F)F (centres undefined) | 1.42% (inactive)
OC(C#CCN1CCCC1)(c1ccccc1)c1cccnc1 (centres undefined) | 0.07% (inactive)
COc1ccc(C=O)c(OC)c1 | 0.71% (inactive)
COc1ccc(C2C3C(C)=NN=C3CC(C)(O)C2C(C)=O)cc1 (centres undefined) | -2.63% (inactive)
CC(CCCC(C)(C)O)NC(=O)c1ccc(OC2CCN(C(=O)C3CC3)CC2)cc1 (centres undefined) | -7.27% (inactive)
O=C1C(Cc2c[nH]c3ccccc23)NC(=S)N1Cc1ccccc1 (centres undefined) | -4.43% (inactive)
CC(=O)/C=C/c1ccc(C)o1 | 18.2% (inactive)
O=Cc1ccc(OC(=O)c2cccnc2)cc1 | -5.64% (inactive)
O=C(/C=C/Sc1ccccc1)c1ccccc1 | 81.5% (active)
Cn1cc(C2N3CC4(C)CN2CC(C)(C3)C4=O)c2ccccc21 (centres undefined) | -7.09% (inactive)
Nc1cc(-c2ccncc2)c[nH]c1=O | 49% (active)
O=C(O)c1ccc(C(=O)C(=O)c2ccccc2)cc1 | -8.11% (inactive)
COc1ccc(Cc2nc(-c3ccc(Br)cc3)no2)cc1 | -12% (inactive)
CC1(C)c2ccccc2N2CC(=O)NC21/C=C/c1ccco1 (centres undefined) | 47.4% (active)
O=C(Nc1ccccc1)OCC1CCCN2CCCCC12 (centres undefined) | -5.9% (inactive)
COC(=O)c1ccc(=O)n(Cc2ccco2)c1 | 12.2% (inactive)
CCc1ccc(/C=C2\SC(=S)N(CCC(=O)N3CCN(C)CC3)C2=O)cc1 | -12.7% (inactive)
Cn1cc(/C=C/C(=O)c2ccccc2)c2ccccc21 | 13.9% (inactive)

Reference: PubChem BioAssay AID493027 (The Scripps Research Institute Molecular Screening Center, 2011)
